# The whole screen tested about 310,000 compounds, of which about 14,000 (4.5%) showed an effect of 50% or more. The effect is printed as a negative number. The sample holds strong results, similar compounds and a random draw of the others, so the mix is not that of the screen.
# Molecular target: human ether-à-go-go-related gene (hERG) potassium channel (human, UniProt Q12809)
# Assay: primary screen, population patch clamp on CHO cells stably expressing hERG; higher = less effect of the substance
# 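Further: peak tail current of the secondary pulse compared with the same well before compound.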
# Chain of human ether-à-go-go-related gene (hERG) potassium channel (Q12809 whole entry, looked up): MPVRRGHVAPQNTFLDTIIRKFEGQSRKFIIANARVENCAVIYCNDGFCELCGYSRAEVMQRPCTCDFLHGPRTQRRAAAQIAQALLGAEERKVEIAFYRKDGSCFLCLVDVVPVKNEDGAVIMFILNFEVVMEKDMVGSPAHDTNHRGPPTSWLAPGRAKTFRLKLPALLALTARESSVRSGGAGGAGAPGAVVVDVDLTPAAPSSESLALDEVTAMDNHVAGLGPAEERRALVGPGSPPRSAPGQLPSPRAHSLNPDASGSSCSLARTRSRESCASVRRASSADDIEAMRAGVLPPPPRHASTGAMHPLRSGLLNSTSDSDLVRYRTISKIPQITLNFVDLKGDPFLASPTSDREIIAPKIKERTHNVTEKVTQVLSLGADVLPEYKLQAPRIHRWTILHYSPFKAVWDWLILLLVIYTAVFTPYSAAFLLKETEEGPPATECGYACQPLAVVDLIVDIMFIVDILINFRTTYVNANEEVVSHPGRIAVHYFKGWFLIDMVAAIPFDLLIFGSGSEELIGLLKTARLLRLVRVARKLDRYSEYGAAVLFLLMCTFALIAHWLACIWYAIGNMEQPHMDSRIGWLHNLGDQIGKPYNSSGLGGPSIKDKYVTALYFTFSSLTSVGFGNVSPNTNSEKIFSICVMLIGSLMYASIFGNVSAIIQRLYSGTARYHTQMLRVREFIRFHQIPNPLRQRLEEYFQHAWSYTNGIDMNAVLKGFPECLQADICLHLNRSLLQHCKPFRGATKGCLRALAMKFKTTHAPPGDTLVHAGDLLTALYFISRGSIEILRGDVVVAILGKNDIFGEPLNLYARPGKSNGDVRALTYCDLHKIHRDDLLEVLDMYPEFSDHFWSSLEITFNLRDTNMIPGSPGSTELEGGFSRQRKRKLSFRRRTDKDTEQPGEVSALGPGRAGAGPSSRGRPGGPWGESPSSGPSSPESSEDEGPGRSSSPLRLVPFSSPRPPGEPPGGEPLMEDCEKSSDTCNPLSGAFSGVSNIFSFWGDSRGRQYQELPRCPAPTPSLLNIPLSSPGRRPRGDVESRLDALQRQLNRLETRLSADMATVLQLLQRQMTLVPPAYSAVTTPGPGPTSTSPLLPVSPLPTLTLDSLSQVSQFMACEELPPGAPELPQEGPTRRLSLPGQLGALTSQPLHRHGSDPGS
row,Structure (SMILES),"hERG current change (%, negative = inhibition) at 10uM"
1,Nc1ccc(N=Nc2ccccc2)c2cccnc12,17.2%
2,COC(=O)c1ccccc1OCCN1CCCCCC1.O=C(O)C(=O)O,-46.2%
3,O=C(c1ccc(Cl)cc1)C1CCCN(C2CCSCC2)C1 (stereo not shown),-78.9%
4,O=C(c1ccc(Br)s1)N1CCN(c2ncccn2)CC1,-20.3%
5,COc1ccc(N=Cc2c(O)n(Cc3ccccc3)c(=S)[nH]c2=O)c(OC)c1,-1.29%
6,O=C1NC(Cc2c[nH]c3ccccc23)C(=O)N1c1ccc(F)cc1 (stereo not shown),12.4%
7,O=C(c1ccccc1)N1CCN(c2ccccc2F)CC1,10.1%
8,COc1ccc(-n2cnc3cc(C(=O)N4CCC5(CC4)OCCO5)ccc32)cc1,-42.8%
9,COc1cc(C)c(S(=O)(=O)Nc2ccccc2F)cc1C,6.11%
10,CCOc1ccc(OCC)c(NC(=O)C2CCCN(C(=O)c3ccc(Cl)cc3)C2)c1 (stereo not shown),-34%
11,O=C(NCc1ccc(F)cc1)C1Cc2ccccc2CN1C(=O)c1ccco1 (stereo not shown),-42.1%
12,CC1(C)NC(=O)N(CCOc2ccc([N+](=O)[O-])cc2)C1=O,-37.6%
13,COc1ccccc1NC(=O)N(Cc1cc2cc(OC)c(OC)cc2[nH]c1=O)CC1CCCO1 (stereo not shown),-9.13%
14,CN(C)S(=O)(=O)c1cccc(COc2ccccc2C(=O)Nc2ccccc2)c1,-14.4%
15,COc1ccccc1C/C(N)=N/OC(=O)COc1ccc(C)cc1C,17.4%
16,CCN(CC)S(=O)(=O)c1ccc(/C=C/C(=O)Nc2c(C)n(C)n(-c3ccccc3)c2=O)cc1,19.4%
17,CCOC(=O)N1CCC(N2CCCC(C(=O)c3cccc(OC)c3)C2)CC1 (stereo not shown),-64.8%
18,O=C(NCCc1ccccc1)C(=O)NCC1CCCN1S(=O)(=O)c1ccccc1 (stereo not shown),-41.9%
19,CCOC(=O)CSc1nnc(-c2ccccc2)o1,7.66%
20,Cc1c(Cl)cccc1NC(=O)Nc1ccccc1C(N)=O,19%

row,Structure (SMILES),"hERG current change (%, negative = inhibition) at 10uM"
1,CCc1ccc(N2CC(O)=C(c3nc4ccccc4c(=O)[nH]3)C2=N)cc1,2.98%
2,O=C(COc1ccccc1)N(Cc1cc2ccccc2[nH]c1=O)CC1CCCO1 (stereo not shown),-1.24%
3,Cc1ccc(C2CCN(C(=S)NC3CCCCC3)C2)cc1 (stereo not shown),-5.82%
4,c1ccc(CSc2nnc(-c3ccccn3)n2-c2ccccc2)cc1,-10.6%
5,COc1cccc(CNC(=O)C2CCN(c3ncnc4c3nc3n4CCCCC3)CC2)c1,16.7%
6,O=S(=O)(NCc1cccs1)c1ccc(Br)s1,2.07%
7,CCOC(=O)C(=O)N/N=C/c1ccco1,11.3%
8,O=C(O)CNC(=O)c1ccccc1NC(=O)c1ccco1,7.93%
9,Cc1cccc(-n2c(SCC(=O)Nc3ccc4c(c3)OCO4)nnc2-c2ccoc2C)c1,-0.162%
10,Nc1ncnc2c1ncn2CCOc1ccccc1,5.18%
11,CCN1CCN(c2ccc(S(=O)(=O)N3CCCCC3)cc2NC(=O)Cc2c(F)cccc2Cl)CC1,-8.09%
12,NS(=O)(=O)c1ccc(CCNC(=O)c2ccc(OCC3CCCO3)cc2)cc1 (stereo not shown),19.9%
13,O=C(C1CC(=O)N(c2ccccc2)C1)N1CCC(c2nc3ccccc3[nH]2)CC1 (stereo not shown),9.08%
14,Cc1ccc(C2=NN(CC(=O)O)C(=O)CC2)cc1,-51.4%
15,OCCC1CN(CC#Cc2ccccc2)CCN1C1CCCC1 (stereo not shown),-46.2%
16,OCCC1CN(C/C(Cl)=C/c2ccccc2)CCN1C1CCCC1 (stereo not shown),-77.4%
17,CC1=N/C(=C/c2cc(Br)cc(Br)c2O)C(=O)O1,17%
18,C/C(=N\NC(=O)CN1CCN(Cc2ccccc2)CC1)c1ccncc1,-35.8%
19,CCc1noc(C)c1C(=O)NC1CC(C)(C)Cc2c1cnn2-c1ccccc1 (stereo not shown),5.9%
20,CCOc1ccc(NC(=O)NCC2CCN(c3ccc(OC)cc3)C2)cc1 (stereo not shown),-7.35%

row,Structure (SMILES),"hERG current change (%, negative = inhibition) at 10uM"
1,O=C(NCCO)Nc1ccc2nsnc2c1,-5.93%
2,COc1ccc(C2c3ccc4ccccc4c3Oc3ncn(CCN4CCOCC4)c(=N)c32)cc1 (stereo not shown),-74.1%
3,Cc1ccc(CNc2nc(C)c(C(=O)N(C)C)s2)cc1,4.98%
4,CCOc1ccccc1C(=O)NCC(=O)NCC1CCCCC1,12.2%
5,O=C(CN1CCCC1)Nc1cc(C(F)(F)F)cc(C(F)(F)F)c1,-17.9%
6,Fc1cccc(C2CCCCN2Cc2nc(C3CC3)no2)c1 (stereo not shown),13.3%
7,COc1ccc(NC(=O)C2CCCN(c3cc(C)nc4ncnn34)C2)cc1 (stereo not shown),-12.5%
8,CC(=O)c1cccc(N/C=C\c2nnnn2-c2ccc(F)cc2)c1,0.338%
9,COc1cc(C)cc2oc(=O)c(CC(=O)N3CCN(C(=O)C4COc5ccccc5O4)CC3)c(C)c12 (stereo not shown),-53.9%
10,CCN1/C(=C/c2ccc3cccc(C)c3[n+]2CC)Sc2ccccc21.[I-],-75%
11,CCC(C)c1ccc(S(=O)(=O)N2CCN(C(C)C(=O)NC3CCCC3)CC2)cc1 (stereo not shown),-79.1%
12,CN(CC(=O)Nc1cccc(F)c1)C(=O)C1CCN(C(=O)c2ccc(Cl)cc2)CC1,-55.5%
13,CCCNC(=S)NC1CC2CCC(C1)N2Cc1ccccc1 (stereo not shown),-35.7%
14,CN(C)CCCN(C(=O)c1ccc(S(=O)(=O)N2CCc3ccccc32)cc1)c1nc2c(Cl)cccc2s1.Cl,-27.6%
15,COc1ccc(C(C)(C)C)cc1NC(=O)COC(=O)c1nc2nccc(C)n2n1,3.17%
16,CC(=O)c1cccc(OCC(O)CNCCOc2ccc(C)cc2)c1 (stereo not shown),-36.5%
17,O=C1C2CCCN2C(=O)N1CCCCN1CCN(c2ccccc2)CC1 (stereo not shown),-21.6%
18,O=C(Nc1cccc(C(=O)O)c1)/C(=C\c1ccc2c(c1)OCO2)NC(=O)c1ccc(Br)cc1,17.9%
